High-throughput results as filed in PubChem.
Most compounds without a hit are left out; they make up all but 4.9% or so of the library.
Beta cell apopt: blocks beta cell apoptosis. INS-1E cytokine-induced death, ATP luminescence, 48 h; percent of positive-control rescue, neutral wells zero. protection from apoptosis, % (test concentration not listed). 300,000 tested, 0.8% active;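 active means Every replicate reaches about 75%, or at least half do and their mean reaches it too, limit read from the data; inconclusive means At least half of replicates reach the limit but their mean does not; inactive means Under half of replicates reach the limit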;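 further: 0% = cytokine-treated negative control wells and 100% = positive control rescue; higher means more ATP so stronger rescue from cytokine killing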
Mdm2 MdmX PPI: human Mdm2/MdmX binding inhibition | SaOS-2 split-luciferase Mdm2/MdmX complementation, luminescence | O15151+Q00987 | inhibition, % at 8 µM | AID 485346 | 330,000 tested, 3% active;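 active means inhibition of at least 50% at 8 µM in the primary screen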
PP5 inh: blocks human protein phosphatase 5 activity | 320,000 tested, 0.18% active | inhibition, % at 6.7 µM | purified PP5c, OMFP substrate fluorescence | P53041;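 active means inhibition above the campaign's mean inhibition across all tested compounds plus 3 SD, cut at about 9.5% in these data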;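 further: 0% = DMSO only and 100% = 100 µM cantharidin control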
Target sequence (P53041 whole entry, looked up): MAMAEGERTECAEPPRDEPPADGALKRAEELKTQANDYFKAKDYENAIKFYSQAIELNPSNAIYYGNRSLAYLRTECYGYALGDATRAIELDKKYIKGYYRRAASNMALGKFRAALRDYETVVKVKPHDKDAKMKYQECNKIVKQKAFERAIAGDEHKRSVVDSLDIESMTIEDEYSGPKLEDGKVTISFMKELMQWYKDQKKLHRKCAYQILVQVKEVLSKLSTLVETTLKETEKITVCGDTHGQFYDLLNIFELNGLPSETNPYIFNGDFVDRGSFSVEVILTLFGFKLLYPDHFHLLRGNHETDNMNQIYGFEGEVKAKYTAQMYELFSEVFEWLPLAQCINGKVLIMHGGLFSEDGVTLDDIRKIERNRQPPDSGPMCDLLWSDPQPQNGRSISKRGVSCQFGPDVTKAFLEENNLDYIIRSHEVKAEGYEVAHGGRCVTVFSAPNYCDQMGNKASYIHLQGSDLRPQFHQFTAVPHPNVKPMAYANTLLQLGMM
PP1 inh: blocks human PP1-alpha phosphatase, a PP5 counter-screen | P62136 | purified PP1alpha, OMFP fluorescence | inhibition, % at 6.7 µM | 320,000 tested, 0.9% active;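 active means inhibition above the mean inhibition of all tested compounds plus 3 SD, computed separately for each screening campaign, cut at about 15% in these data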
Calb FLC: C. albicans growth modulation with fluconazole; 300,000 tested, 0.57% active; growth inhibition, % (test concentration not listed); C. albicans CaCi-2 (fluconazole-resistant clinical isolate) + fluconazole, Alamar Blue growth, 48 h;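 active means growth inhibition above about 58% in most replicates, limit read from the data, passing the limit was not always enough; inconclusive means exactly half the replicates above a set limit; inactive means most replicates below a set limit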;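 further: all wells also contain fluconazole at 8 µg/ml as a sub-toxic cotreatment; 0% = median of DMSO wells and 100% = median of geldanamycin control wells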
CSC inhib: cancer stem cell inhibition; cancer stem cell-like cells viability, luminescence; inhibition, % at 7.5 µM; 300,000 tested, 1.1% active; AID 2717; in the data active means inhibition above about 75%; inconclusive means no clear call, values can overlap the other calls; tested in HMLE shEcad cells
Mdm2 MdmX conf: confirmation of human Mdm2/MdmX interaction inhibitors. shares compounds with Mdm2 MdmX PPI. Mdm2-MdmX binding, luminescent assay. inhibition, % at 8 µM. 10,000 tested, 55% active; in the data active means inhibition above about 40%
Full FLuc ctr: inhibits full-length luciferase, flagging false Mdm2/MdmX hits; 6,200 tested, 77% active; inhibition, % at 8 µM; SaOS-2 full-length luciferase counterscreen, luminescence; shares compounds with Mdm2 MdmX PPI;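 active means mean inhibition at 8 µM reaching about 37%, which flags the compound as non-specific, limit read from the data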;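 further: p53-null SaOS-2 cells with luciferase driven by a doxycycline-inducible promoter; compound on cells about two nights before reading with doxycycline added after day one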
* = called active by the depositor; u = inconclusive; x = not tested or not shown.

SMILES	Beta cell apopt	Mdm2 MdmX PPI	PP5 inh	PP1 inh	Calb FLC	CSC inhib	Mdm2 MdmX conf	Full FLuc ctr
COc1cccc(/C=C2\Sc3ccc(C(=O)NCc4cccnc4)cc3N(C)C2=O)c1	7	12	4	4	6	52	x	x
COc1cccc(/C(O)=C/c2nc3ccc(C(=O)NCCc4cccc(C)c4)cc3[nH]c2=O)c1	10	65*	-2	4	-2	16	2	x
CCn1c(C)nc2cc(C(=O)NNS(=O)(=O)c3c(F)cc(F)c(Cl)c3F)ccc21	-3	-35	1	3	u	-3	x	x
S=C(NCC1CCCO1)N1CCN(c2nc(-c3ccccc3)cs2)CC1 (stereo not drawn)	15	0	6	0	3	-4	x	x
Cc1ccc(S(=O)(=O)/C=C/c2ccccc2)cc1	-6	19	5	0	-1	-5	x	x
CCSc1ncc(CO)c(N)n1	-4	-3	2	0	1	-8	x	x
Cc1cccc(CS(=O)(=O)c2ncc(Cl)c(C(=O)Nc3nnc(C(C)C)s3)n2)c1	-20	96*	0	-7	-1	107*	88*	50*
CC(=O)c1sc(NC(=O)c2ccccc2F)nc1-c1ccccc1	2	-111	-1	-2	41	14	x	x
Oc1ccc(-c2nc3c4c(ncn3n2)-c2ccccc2CC42CCCC2)cc1	-5	78*	-2	-4	3	-6	6	x
Cc1ccc(S(=O)(=O)Nc2ccc3c(c2)C(=O)N([C@H](C)CO)C[C@H](C)[C@@H](CN(C)Cc2ccc(-c4ccccc4)cc2)O3)cc1	2	77*	x	x	x	62	9	x
COc1cccc(Sc2nc(-c3ccccc3)ncc2S(C)(=O)=O)c1	x	62*	0	2	10	x	36	x
COc1ccc(NC(=O)c2cc(S(=O)(=O)N3CCCC3)ccc2C)cn1	-3	0	0	0	x	-13	x	x
S=C(N/N=C/c1ccccc1Cl)Nc1cccc(Cl)c1Cl	52	39	0	-1	-3	49	x	x
COc1ccc(OC)c(S(=O)(=O)NCC(c2cccs2)N2CCc3ccccc3C2)c1 (stereo not drawn)	4	0	2	1	2	8	x	x
C[C@@]12CCC=C[C@H]1[C@H](c1ccc3ccccc3c1/C=C/c1ccccc1)N(Cc1ccccc1)C2=O	13	65*	0	-2	-1	66	15	x
CCCC(NC(=O)CCc1c(C)c2cc3c4c(oc3c(C)c2oc1=O)CCCC4)C(=O)O (stereo not drawn)	-5	-10	x	x	3	-6	x	x
CC[C@@]1(C(=O)OC)N[C@H](CN(C)C(=O)Nc2ccc(Cl)cc2)[C@@H]2C(=O)N(Cc3ccccc3)C(=O)[C@@H]21	-3	64*	x	x	x	x	57*	51*
CC1C/C(=C/c2ccccn2)C(=O)/C(=C/c2ccccn2)C1 (stereo not drawn)	-12	98*	4	2	27	5	100*	51*
N#Cc1ccc(OCC(=O)Nc2ccc(S(=O)(=O)N3CCOCC3)cc2)cc1	x	-18	x	x	x	x	x	x
Cc1ccc(CN(C)C(=O)c2ccc3c(c2)NC(=O)CS3)o1	-12	5	3	4	0	-12	x	x
Oc1ccc(-c2[nH]ncc2-c2ccc(Cl)cc2)c(O)c1	6	25	5	4	11	33	x	x
Oc1ccc(CN2CCCc3ccccc32)c2cccnc12	103*	79*	2	6	3	1	76*	43*
OCCNc1c2ccccc2nc2ccccc12	x	61*	-1	-4	33	12	56*	37*
COc1ccc(C(=O)NC(=S)Nc2ccc3oc(=O)ccc3c2)cc1	3	73*	-1	-1	16	x	24	84*
Cc1ccc(C)c(NC(=O)CN(C)C(=O)c2ccc(-c3cccc(C(F)(F)F)c3)o2)c1	-1	26	2	-4	-5	-5	x	x
Nc1c(C(=O)Nc2ccccc2)c2nc3ccccc3nc2n1-c1ccc(O)cc1	9	32	0	4	15	46	x	x
COc1ccc(Nc2nc(Cl)nc(NCCO)n2)cc1	-8	22	0	-2	-14	-9	x	x
